Sampled rows, rich in hits. Any-hit rate of the full collection: about 2.2%.
FBPA Giardia inh – inhibitors of Giardia lamblia fructose-1,6-bisphosphate aldolase; A8B2U2; purified Giardia FBPA; Potency, µM (highest dose often 59.6 µM), most hits filed as inhibitors; 290,000 tested, 0.71% active; active means well fitted inhibition curve with a large enough effect; inconclusive means small, poorly fitted or top-dose-only effect, or effect the other way; further: nearly all actives have a fitted effect of over 55% in size
Target sequence (A8B2U2 whole entry, looked up): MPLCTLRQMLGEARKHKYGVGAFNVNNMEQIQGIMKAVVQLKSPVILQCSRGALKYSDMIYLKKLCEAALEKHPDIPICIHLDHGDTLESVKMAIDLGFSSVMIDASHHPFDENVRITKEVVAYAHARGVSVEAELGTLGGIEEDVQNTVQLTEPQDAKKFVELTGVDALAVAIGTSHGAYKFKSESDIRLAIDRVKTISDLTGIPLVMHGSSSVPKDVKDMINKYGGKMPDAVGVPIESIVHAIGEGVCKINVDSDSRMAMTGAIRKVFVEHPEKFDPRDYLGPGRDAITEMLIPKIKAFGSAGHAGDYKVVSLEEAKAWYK
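Giardia FBPA (40 nM reagent) was preincubated 10 min at RT with compound (up to 57.5 uM final), then substrate plus GAPDH/TPI/NAD/arsenate coupling system with diaphorase/resazurin was added; resorufin fluorescence (525/598 nm) was read after 20 min.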
Vaccinia Venus – vaccinia inhibition (Venus reporter); 330,000 tested, 0.46% active; AID 720580; Vaccinia virus Venus reporter expression, fluorescence; Potency, µM (highest dose often 36.5 µM), usual class: inhibitors; calls by dose curve; tested in A549 cells; further: nearly all actives have a fitted effect of over 30% in size
Vaccinia mCherry – inhibitors of vaccinia virus infection (mCherry reporter signal); Potency, µM (highest dose often 36.5 µM), most hits filed as inhibitors; 310,000 tested, 0.63% active; AID 720579; Vaccinia virus mCherry reporter infection, fluorescence; calls by dose curve; tested in A549 cells; further: nearly all actives have a fitted effect of over 35% in size
FMDV inh – antivirals against foot and mouth disease virus; FMDV antiviral cell-based qHTS; Potency, µM (titrated, usually from 57.9 µM), hits mostly inhibitors; 410,000 tested, 1.2% active; AID 1159524; calls by dose curve; tested in HEK293T cells; further: read-out not given here; nearly all actives have a fitted effect of over 45% in size
Numbers stand for hits; [ ] = remark or other dose.

`COC(=O)[C@@H]1CCCN1C(=O)c1cc(NC(=O)C2CCC2)c2c(c1)nc(-c1ccncc1)n2C` gave Vaccinia Venus inactive, Vaccinia mCherry inactive and FMDV inh inactive.
COc1ccc(NC(=S)NCCN2CCC(C)CC2)cc1Cl was read as FBPA Giardia inh 14.1µM, Vaccinia Venus inactive, Vaccinia mCherry inactive and FMDV inh inactive.
For Cc1c(C(=O)NCc2cccc(F)c2)sc2ncnc(NCC3CCCO3)c12 (stereo not drawn) the results were Vaccinia Venus inactive, Vaccinia mCherry inactive and FMDV inh inactive.
Cc1nc2ccccc2c2oc(C(=O)NCc3ccccn3)cc12 was read as FBPA Giardia inh inactive and FMDV inh inconclusive.
C#CCOCCOCCOCCNc1nc(N2CCN(C(=O)CCCCCCCCCCNC(=O)Cn3cc(CCCCCN)nn3)CC2)nc(N2CCN(C(=O)CCCCCCCCCCNC(=O)[C@H]([C@@H](C)CC)n3cc(CCCCN=C(N)N)nn3)CC2)n1 was read as Vaccinia Venus 5.62µM, Vaccinia mCherry inconclusive and FMDV inh inactive.
`Cc1c(Cl)ccc2sc(N3CCN(C(=O)CCS(=O)(=O)c4ccc(F)cc4)CC3)nc12` gave Vaccinia Venus inconclusive, Vaccinia mCherry inactive and FMDV inh 11.2µM.
Screening O=C(c1ccccc1)c1nn(-c2ccc(Cl)cc2)c(=O)cc1C(F)(F)F returned FBPA Giardia inh inactive, Vaccinia Venus inactive, Vaccinia mCherry inconclusive and FMDV inh 28µM.
Cc1ccc(C2(C)CC(C)(C)N(C(=O)CSc3nnc(C)s3)c3ccccc32)cc1 (stereo not drawn) was read as FBPA Giardia inh inactive, Vaccinia Venus inactive, Vaccinia mCherry inactive and FMDV inh inconclusive.
c1ccc(C(O[C@H]2CCCN(CCc3ccc4c(c3)OCO4)C2)c2ccccc2)cc1 was read as FMDV inh inactive.
Screening CC(=O)CCC(C)=O returned Vaccinia Venus inconclusive, Vaccinia mCherry 12.6µM and FMDV inh inactive.
Screening O=C(Nc1ccc([N+](=O)[O-])cc1Cl)c1cc(Cl)cc(Cl)c1O returned Vaccinia Venus inconclusive and Vaccinia mCherry 8.91µM.
For CC[C@@H](C(=O)[C@@H](C)[C@@H](O)[C@H](C)CCc1ccc(C)c(O)c1C(=O)O)C1O[C@](CC)(C2CC[C@](O)(CC)[C@H](C)O2)C[C@@H]1C (stereo partly drawn) the results were FBPA Giardia inh inactive.
Cn1c(=O)c2c(nc(NCc3ccco3)n2C/C=C/c2ccccc2)n(C)c1=O was read as FBPA Giardia inh inactive, Vaccinia Venus inconclusive and FMDV inh 14.1µM.
For CSc1ncccc1C(=O)NCc1ccc(C)cc1 the results were FBPA Giardia inh inactive, Vaccinia Venus 10µM, Vaccinia mCherry inconclusive and FMDV inh inactive.
For CCOc1ccccc1-c1nnc2n1N=C(c1cc(OC)ccc1OC)CS2 the results were FBPA Giardia inh inactive.
Screening Cc1[nH]n2c(=O)cc(C(C)C)nc2c1-c1ccccc1 returned FBPA Giardia inh inactive, Vaccinia Venus inactive, Vaccinia mCherry inactive and FMDV inh inactive.
`Cc1ccc(CS(=O)(=O)c2ncc(Cl)c(C(=O)Nc3nnc(C(C)C)s3)n2)cc1` gave FBPA Giardia inh inactive, Vaccinia Venus inactive, Vaccinia mCherry inactive[7.34 µM] and FMDV inh 11.2µM.
Cc1sc2ncnc(N3CCN(S(=O)(=O)c4ccccc4)CC3)c2c1C was read as Vaccinia Venus inactive, Vaccinia mCherry inactive and FMDV inh 20µM.
For CC(C)(C)OC(=O)CNC(=O)c1[nH]cnc1C(=O)NCCCCCNC(=O)OC(C)(C)C the results were FBPA Giardia inh inconclusive, Vaccinia Venus inactive, Vaccinia mCherry inconclusive and FMDV inh 15.8µM.
CCOC(=O)c1cnc2ccc(OCC)cc2c1NCc1ccccc1OC was read as FBPA Giardia inh inactive, Vaccinia Venus inactive, Vaccinia mCherry inactive and FMDV inh 17.8µM.
`OCC1OC(n2cnc3c(NCc4ccco4)ncnc32)C(O)C1O` (stereo not drawn) gave FBPA Giardia inh inactive, Vaccinia Venus inconclusive, Vaccinia mCherry inconclusive and FMDV inh inactive.
Screening O=C(/C=C/Nc1ccccc1Br)c1ccccn1 returned FBPA Giardia inh inactive, Vaccinia Venus inactive, Vaccinia mCherry inactive[1.46 µM] and FMDV inh 2.24µM.
For Cc1ccc(CS(=O)(=O)c2ccc(C(=O)N3CCN(c4ccccn4)CC3)cc2[N+](=O)[O-])cc1 the results were FBPA Giardia inh inactive, Vaccinia Venus inactive, Vaccinia mCherry inactive and FMDV inh 15.8µM.
C=CCNC(=O)N1CCc2nc(-c3ccccc3)c3c(c2C1)CO[C@@H](C)C3 was read as FBPA Giardia inh inactive[12.9 µM].
`CCOC(=O)C(C)CC(C)C(=O)N1CCOCCOCCN(C(=O)C(C)CC(C)C(=O)OCC)CCOCC1` (stereo not drawn) gave FBPA Giardia inh inactive and FMDV inh inactive.
For CC(C)c1nnc(NC(=O)c2nc(S(=O)(=O)Cc3ccc(F)cc3)ncc2Cl)s1 the results were Vaccinia Venus inactive, Vaccinia mCherry inactive and FMDV inh inactive.
CN(CC(=O)O)c1ccc(/C=C2\C=Cc3ccccc32)cc1 was read as Vaccinia Venus inactive and Vaccinia mCherry inactive.
CCOC(=O)C(C(=O)OCC)C(C(=O)OCC)N1CCOCC1 (stereo not drawn) was read as FBPA Giardia inh inactive, Vaccinia Venus inactive, Vaccinia mCherry inactive and FMDV inh 31.6µM.
